Data on 5 compounds can be found in PubChem BioAssay (EPA / NIEHS).

Values joined by “and” are separate entries in the source; they are usually repeats but may differ in a detail not shown here. Identical values can stand only once. Records with an inconclusive call do not appear. Active and inactive are the calls of the source. How the source made its calls, unless noted: active means hit-call score of the fitted dose curve at least 0.9, where 1 is the maximum; inactive means score below 0.9.

Read-out in test [1]: Pyruvate Dehydrogenase Kinase 4 (PDK4), PDK4 (gene 5166)
Nature of the test: LTEA_HepaRG_PDK4: Life Technologies and Expression Analysis (LTEA) Assay for Pyruvate Dehydrogenase Kinase 4 (PDK4) using HepaRG (AID 2283525). Particulars: mRNA level, 48 h; actives raise or lower the signal. In outline: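 Readout is qRT-PCR of PDK4 transcript, normalized to three housekeeping genes, with bidirectional fitting against 0.5% DMSO vehicle. Differentiated HepaRG cells were treated 48 h in serum-free induction medium, duplicate wells, eight-point half-log series topping at 100 uM.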

Read-out in test [2]: NAD(P)H dehydrogenase [quinone] 1 (NQO1), NQO1 (gene 1728)
Put plainly: LTEA_HepaRG_NQO1: Life Technologies and Expression Analysis (LTEA) Assay for NAD(P)H dehydrogenase [quinone] 1 (NQO1) using HepaRG (AID 2283526). Particulars: mRNA level, 48 h; actives raise or lower the signal. In outline:
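Transcript induction or suppression is quantified by qRT-PCR in human HepaRG liver cells dosed for 48 hours. Eight half-log concentrations topping at 100 uM are used, with 0.5% DMSO as vehicle and baseline.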

Read-out in test [3]: succinate dehydrogenase complex iron sulfur subunit B (SDHB), SDHB (gene 6390)
Nature of the test: LTEA_HepaRG_SDHB: Life Technologies and Expression Analysis (LTEA) Assay for succinate dehydrogenase complex iron sulfur subunit B (SDHB) using HepaRG (AID 2283528). Particulars: mRNA level, 48 h; actives raise or lower the signal. In outline:
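Readout is SDHB transcript level by qRT-PCR, normalised to three housekeeping genes and fitted bidirectionally against 0.5% DMSO vehicle. Human HepaRG cells were treated for 48 h at up to 100 uM.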

Read-out in test [4]: Signal transducer and activator of transcription 3 (Homo sapiens) (UniProt P40763)
Put plainly: LTEA_HepaRG_STAT3: Life Technologies and Expression Analysis (LTEA) Assay for Signal transducer and activator of transcription (STAT3) using HepaRG (AID 2283529). Particulars: mRNA level, 48 h; actives raise or lower the signal. In outline: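 STAT3 transcript quantified by qRT-PCR against three housekeeping genes (ACTB, GAPDH, POLR2A), fitted both directions relative to DMSO. HepaRG cultures exposed 48 h to eight half-log concentrations, top 100 uM, 0.5% DMSO, serum-free induction medium.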

Read-out in test [5]: solute carrier (SLCO1B1), SLCO1B1 (gene 10599)
Nature of the test: LTEA_HepaRG_SLCO1B1: Life Technologies and Expression Analysis (LTEA) Assay for solute carrier (SLCO1B1) using HepaRG (AID 2283530). Particulars: mRNA level, 48 h; actives raise or lower the signal. An outline of the steps: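 Human HepaRG cultures treated for 48 h with an eight-concentration half-log series topping at 100 uM; SLCO1B1 measured by qRT-PCR and fitted bidirectionally relative to DMSO.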

Read-out in test [6]: sulfotransferase 2A1 (SULT2A1), SULT2A1 (gene 6822)
Nature of the test: LTEA_HepaRG_SULT2A1: Life Technologies and Expression Analysis (LTEA) Assay for sulfotransferase 2A1 (SULT2A1) using HepaRG (AID 2283531). Particulars: mRNA level, 48 h; actives raise or lower the signal. In outline:
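Gene-expression endpoint in a human liver cell line: SULT2A1 mRNA change after 48 h chemical treatment, curves fitted in both directions relative to 0.5% DMSO vehicle. Concentrations spanned eight half-log steps from 100 uM.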

Read-out in test [7]: Transforming Growth Factor (TGFA), TGFA (gene 7039)
Put plainly: LTEA_HepaRG_TGFA: Life Technologies and Expression Analysis (LTEA) Assay for Transforming Growth Factor (TGFA) using HepaRG (AID 2283532). Particulars: mRNA level, 48 h; actives raise or lower the signal. In outline: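 TGFA transcript quantified by qRT-PCR (Fluidigm arrays) against three housekeeping genes, after 48 hours chemical treatment of HepaRG cells. Top concentration 100 uM with half-log dilutions, 8 points, duplicates, 0.5% DMSO.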

Read-out in test [8]: Transforming Growth Factor (TGFB1), TGFB1 (gene 7040)
Nature of the test: LTEA_HepaRG_TGFB1: Life Technologies and Expression Analysis (LTEA) Assay for Transforming Growth Factor (TGFB1) Transporter using HepaRG (AID 2283533). Particulars: mRNA level, 48 h; actives raise or lower the signal. In outline:
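Eight-point concentration-response (max 100 uM, half-log) in HepaRG under serum-free induction conditions, 48 h. TGFB1 mRNA by qRT-PCR, housekeeping-normalized.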

Read-out in a further test: TIMP1, TIMP1 (gene 7076)
Nature of the test: LTEA_HepaRG_TIMP1: Life Technologies and Expression Analysis (LTEA) Assay for TIMP1 using HepaRG (AID 2283534). Particulars: mRNA level, 48 h; actives raise or lower the signal. An outline of the steps:
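TIMP1 induction or repression in HepaRG cells after 48 h chemical exposure (eight concentrations, highest 100 uM), assessed by normalized qRT-PCR with bidirectional fitting to DMSO controls.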

Read-out in test [9]: Tumor necrosis factor receptor 1 (TNFRSF1A), TNFRSF1A (gene 7132)
Put plainly: LTEA_HepaRG_TNFRSF1A: Life Technologies and Expression Analysis (LTEA) Assay for Tumor necrosis factor receptor 1 (TNFRSF1A) using HepaRG (AID 2283535). Particulars: mRNA level, 48 h; actives raise or lower the signal. An outline of the steps:
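Assay uses 48 h chemical treatment of differentiated HepaRG monolayers, tested in duplicate at eight concentrations from 100 uM downward in 0.5% DMSO. mRNA is normalized to ACTB, GAPDH and POLR2A, with induction or suppression fitted relative to vehicle.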

Read-out in test [10]: Thyroid Hormone Responsive (THRSP), THRSP (gene 7069)
Nature of the test: LTEA_HepaRG_THRSP: Life Technologies and Expression Analysis (LTEA) Assay for Thyroid Hormone Responsive (THRSP) using HepaRG (AID 2283536). Particulars: mRNA level, 48 h; actives raise or lower the signal. An outline of the steps: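 THRSP transcript quantified by Fluidigm qRT-PCR against three housekeeping genes after 48 h chemical exposure of HepaRG cells in serum-free induction medium; eight-point half-log series, top 100 uM, 0.5% DMSO vehicle, duplicate wells.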

Read-out in test [11]: Cellular tumor antigen p53 (Homo sapiens) (UniProt P04637)
Nature of the test: LTEA_HepaRG_TP53: Life Technologies and Expression Analysis (LTEA) Assay for Tumor Protein P53 (TP53) using HepaRG (AID 2283537). Particulars: mRNA level, 48 h; actives raise or lower the signal. In outline:
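Read-out is TP53 transcript level by microfluidic qRT-PCR, normalised to three housekeeping genes and fitted bidirectionally against DMSO. Human HepaRG cells received compounds for 48 h, highest concentration 100 uM.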

Read-out in test [12]: UDP glucuronosyltransferase (UGT1A1), UGT1A1 (gene 54658)
Nature of the test: LTEA_HepaRG_UGT1A1: Life Technologies and Expression Analysis (LTEA) Assay for UDP glucuronosyltransferase (UGT1A1) using HepaRG (AID 2283538). Particulars: mRNA level, 48 h; actives raise or lower the signal. An outline of the steps: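 Cells are plated, cultured 48 h, switched to serum-free induction medium, then dosed 48 h at eight concentrations (max 100 uM, 0.5% DMSO). RNA is isolated and UGT1A1 expression measured by qRT-PCR; changes versus DMSO are fitted in both directions.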

Read-out in test [13]: UDP glucuronosyltransferase (UGT1A6), UGT1A6 (gene 54578)
Nature of the test: LTEA_HepaRG_UGT1A6: Life Technologies and Expression Analysis (LTEA) Assay for UDP glucuronosyltransferase (UGT1A6) using HepaRG (AID 2283539). Particulars: mRNA level, 48 h; actives raise or lower the signal. An outline of the steps:
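Measures mRNA change in HepaRG hepatic cells exposed 48 h to chemicals (eight-point, maximum 100 uM, 0.5% DMSO vehicle) in serum-free induction medium. Expression normalized to endogenous controls; DMSO served as negative control and baseline.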

Read-out in test [14]: X-box binding protein 1 (XBP1), XBP1 (gene 7494)
Put plainly: LTEA_HepaRG_XBP1: Life Technologies and Expression Analysis (LTEA) Assay for X-box binding protein 1 (XBP1) using HepaRG (AID 2283540). Particulars: mRNA level, 48 h; actives raise or lower the signal. An outline of the steps:
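Eight concentrations (half-log, highest 100 uM, 0.5% DMSO) tested in duplicate on HepaRG cells over 48 h in serum-free induction medium; qRT-PCR of XBP1 normalised to ACTB, GAPDH, POLR2A.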

Test [15] is described as follows: LTEA_HepaRG_LDH_cytotoxicity: Cytotoxicity Assessment in the Life Technologies and Expression Analysis (LTEA) Assay (AID 2283563; active means hit-call score of the fitted dose curve at least 0.9, where 1 is the maximum). An outline of the steps: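 Spent-medium LDH after 48 h chemical exposure of HepaRG cells in serum-free induction medium; eight concentrations, half-log dilutions from 100 uM, duplicate wells, fitted upward relative to 0.5% DMSO.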
A short description of test [16]: ATG_XTT_Cytotoxicity: Cytotoxicity Assessment in the Attagene TRANS-FACTORIAL HepG2 Assay (AID 2283584; active means hit-call score of the fitted dose curve at least 0.9, where 1 is the maximum;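 on AC50: XTT signal for cell number as viability in transfected HepG2 cells; cells exposed to compound for 24 h before reading; active means loss of viability signal versus DMSO baseline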). An outline of the steps:
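24 h chemical exposure of reporter-transfected HepG2; XTT signal loss vs DMSO indicates cytotoxicity.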

Test [17] can be described thus: TOX21_p53_BLA_p2_viability: Viability Assessment in the Tox21 HCT-116 p53 Agonism Beta-lactamase Assay, Phase 2 (AID 2283591; active means hit-call score of the fitted dose curve at least 0.9, where 1 is the maximum;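 further: compound exposure lasted 16 h at 37 °C; actives lower the ATP signal meaning cytotoxicity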). An outline of the steps: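 Cytotoxicity readout: CellTiter-Glo ATP luminescence, 30 min at room temperature, after the beta-lactamase read. Cells were HCT116 exposed 16 h at 37C to compounds pin-transferred at 217-fold dilution from DMSO stocks.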

Test [18] concerns the target Cellular tumor antigen p53 (Homo sapiens) (UniProt P04637). Put plainly: TOX21_p53_BLA_p2_ratio: Tox21 HCT-116 p53 Agonism Beta-lactamase Assay, Ratio, Phase 2 (AID 2283592; active means hit-call score of the fitted dose curve at least 0.9, where 1 is the maximum). An outline of the steps: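 DMSO-normalized, positive-direction endpoint derived from the 460 nm/530 nm FRET ratio in HCT116 p53 beta-lactamase reporter cells exposed 16 h at 37C and loaded with CCF4-AM for 2 h.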

Signal transducer and activator of transcription 3 (Homo sapiens), sequence (P40763 whole entry, looked up): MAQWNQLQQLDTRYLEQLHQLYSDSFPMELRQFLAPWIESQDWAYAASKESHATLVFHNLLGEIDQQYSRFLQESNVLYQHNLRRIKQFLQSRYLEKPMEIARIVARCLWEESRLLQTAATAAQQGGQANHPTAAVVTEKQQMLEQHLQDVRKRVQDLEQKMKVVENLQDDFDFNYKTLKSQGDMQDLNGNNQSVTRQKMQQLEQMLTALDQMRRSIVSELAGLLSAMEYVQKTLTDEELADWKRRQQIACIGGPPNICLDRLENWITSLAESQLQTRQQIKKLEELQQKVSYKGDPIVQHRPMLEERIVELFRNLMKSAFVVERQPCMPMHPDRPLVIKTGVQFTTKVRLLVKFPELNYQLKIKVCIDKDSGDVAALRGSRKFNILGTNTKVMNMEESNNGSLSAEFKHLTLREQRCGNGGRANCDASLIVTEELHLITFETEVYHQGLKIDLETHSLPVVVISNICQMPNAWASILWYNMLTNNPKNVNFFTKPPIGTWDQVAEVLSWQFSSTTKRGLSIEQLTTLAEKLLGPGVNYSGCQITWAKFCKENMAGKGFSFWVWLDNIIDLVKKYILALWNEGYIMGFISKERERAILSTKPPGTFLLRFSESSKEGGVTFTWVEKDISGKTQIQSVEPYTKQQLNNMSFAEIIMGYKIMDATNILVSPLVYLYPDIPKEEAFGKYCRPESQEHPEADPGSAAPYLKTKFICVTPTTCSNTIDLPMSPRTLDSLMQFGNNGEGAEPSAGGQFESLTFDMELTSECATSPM
Cellular tumor antigen p53 (Homo sapiens), sequence (P04637 whole entry, looked up): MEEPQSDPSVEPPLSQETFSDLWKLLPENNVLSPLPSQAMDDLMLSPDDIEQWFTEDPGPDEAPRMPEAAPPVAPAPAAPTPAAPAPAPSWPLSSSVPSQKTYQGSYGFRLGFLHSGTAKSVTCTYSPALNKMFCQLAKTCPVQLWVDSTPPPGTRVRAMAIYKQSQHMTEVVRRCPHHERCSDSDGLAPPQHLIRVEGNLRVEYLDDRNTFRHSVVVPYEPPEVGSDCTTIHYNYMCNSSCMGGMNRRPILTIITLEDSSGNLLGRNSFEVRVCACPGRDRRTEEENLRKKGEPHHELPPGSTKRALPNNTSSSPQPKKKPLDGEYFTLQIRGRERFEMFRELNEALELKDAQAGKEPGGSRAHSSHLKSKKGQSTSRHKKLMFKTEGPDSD

As to `CC(C)(C)c1cccc(C(C)(C)C)c1O`, the result in test [1], in test [2], in test [3], in test [4], in [5] and in [6] was inactive. For the same compound, the outcome in [7] is “inactive”; in test [8] it was “inactive”; in the test with TIMP1, TIMP1 (gene 7076) it was “inactive”; in test [9], “inactive”; in test [10], “inactive”; in test [11] it was “inactive”. Also, the compound was classed as inactive in test [12], in test [13], in test [14], in test [15], in test [16] and in test [17]. In test [18], the outcome was inactive.

Regarding `Oc1cc2ccccc2c2ccccc12`, the call in test [1], in [2], in [3], in [4], in [5] and in [6] was inactive. The outcome in test [7] is “inactive”; in test [8] it was “inactive”; with TIMP1, TIMP1 (gene 7076), “inactive”; in test [9], “inactive”; in test [10], “inactive”; in test [11], “inactive”. Further, the result in test [12], in [13], in test [14] and in [15] was inactive. Besides, the AC50 (as a rule, the concentration at which the activity in the assay is half-maximal) was 16.6 µM (active) and 16.3 µM (active) in test [16]; 15.2 µM (active) in test [17]; 46.1 µM (active) in test [18].

As for `CN(C)C=O`, the outcome in test [1], in [2], in [3], in test [4], in test [5] and in test [6] was inactive. Besides, the outcome in test [7] was “inactive”; in [8] it was “inactive”; with TIMP1, TIMP1 (gene 7076), “inactive”; in [9], “inactive”; in [10], “inactive”; in test [11] it was “inactive”. Moreover, the outcome in test [12], in test [13], in [14], in test [15], in test [16] and in test [18] was inactive.

As to `OC1CCCCC1`, the compound was called inactive in test [1], in test [2], in test [3], in test [4], in test [5] and in test [6]. Further, the outcome in [7] was “inactive”; in test [8], “inactive”; with TIMP1, TIMP1 (gene 7076), “inactive”; in test [9], “inactive”; in [10], “inactive”; in test [11], “inactive”. In addition, the compound was classed as inactive in test [12], in test [13], in test [14], in [15], in test [16] and in test [18].

Regarding `CN1CCC[C@H]1c1cccnc1`, the compound was classed as inactive in [1], in test [2], in test [3], in [4], in test [5] and in test [6]. Further, the outcome in test [7] is “inactive”; in [8], “inactive”; with TIMP1, TIMP1 (gene 7076), “inactive”; in test [9], “inactive”; in [10], “inactive”; in [12], “inactive”. Moreover, the outcome in test [13], in test [14], in test [15] and in [16] was inactive.
